From the supplement of paper PMC8728848
About 410 targets per protein were measured; listed, in parts, are those with the strongest signals and a random draw of the rest.

Columns and labels:
Experiment in all cases: glycan array binding signal (z-score within array); higher = stronger binding
Settings in all cases: glycan notation: IUPAC condensed, linker removed
Gal6P(b1-4)GlcNAc = target: Gal6P(b1-4)GlcNAc
Outline: (§1)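 Negative Z-scores can be read as non-binding. The Z-score is calculated within each array and then averaged across arrays of one protein sequence at different concentrations or buffers and across linkers. Arrays, 3228 in all, were curated from the Consortium for Functional Glycomics database and kept only where the protein sequence was available.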

GalNAc(b1-3)GlcNAc = target: GalNAc(b1-3)GlcNAc
Outline: as §1

[1] = target: GalNAc(b1-4)GlcNAc(b1-2)Man(a1-3)[GalNAc(b1-4)GlcNAc(b1-2)Man(a1-6)]Man(b1-4)GlcNAc(b1-4)GlcNAc
Outline: as §1

GalNAc(b1-6)GalNAc = target: GalNAc(b1-6)GalNAc
Outline: as §1

GalNAc3S(b1-4)GlcNAc3S = target: GalNAc3S(b1-4)GlcNAc3S
Outline: as §1

GlcA(b1-6)Gal = target: GlcA(b1-6)Gal
Outline: as §1

[2] = target: GlcA3S(b1-3)Gal(b1-4)GlcNAc(b1-2)Man
Outline: as §1

[3] = target: GlcNAc(a1-4)Gal(b1-4)GlcNAc
Outline: as §1

[4] = target: GlcNAc(b1-3)Gal(b1-3)GalNAc
Outline: as §1

[5] = target: GlcNAc(b1-3)Gal(b1-4)GlcNAc(b1-2)Man(a1-3)[GlcNAc(b1-3)Gal(b1-4)GlcNAc(b1-2)Man(a1-6)]Man(b1-4)GlcNAc(b1-4)[Fuc(a1-6)]GlcNAc
Outline: as §1

[6] = target: GlcNAc(b1-3)Gal(b1-4)GlcNAc(b1-3)Gal(b1-4)GlcNAc(b1-2)[GlcNAc(b1-3)Gal(b1-4)GlcNAc(b1-3)Gal(b1-4)GlcNAc(b1-6)]Man(a1-6)[GlcNAc(b1-3)Gal(b1-4)GlcNAc(b1-3)Gal(b1-4)GlcNAc(b1-2)Man(a1-3)]Man(b1-4)GlcNAc(b1-4)[Fuc(a1-6)]GlcNAc
Outline: as §1

[7] = target: GlcNAc(b1-3)Gal(b1-4)GlcNAc(b1-3)Gal(b1-4)GlcNAc(b1-3)Gal(b1-4)GlcNAc(b1-2)Man(a1-3)[GlcNAc(b1-3)Gal(b1-4)GlcNAc(b1-3)Gal(b1-4)GlcNAc(b1-3)Gal(b1-4)GlcNAc(b1-2)Man(a1-6)]Man(b1-4)GlcNAc(b1-4)[Fuc(a1-6)]GlcNAc
Outline: as §1

[8] = target: GlcNAc(b1-3)[GlcNAc(b1-4)][GlcNAc(b1-6)]GlcNAc
Outline: as §1

[9] = target: GlcNAc(b1-3)[GlcNAc(b1-6)]GalNAc
Outline: as §1

Kdn(a2-6)Gal(b1-4)GlcNAc = target: Kdn(a2-6)Gal(b1-4)GlcNAc
Outline: as §1

Man(a1-3)[Man(a1-6)]Man = target: Man(a1-3)[Man(a1-6)]Man
Outline: as §1

[10] = target: Neu5Ac(a2-3)Gal(b1-3)GalNAc6S
Outline: as §1

[11] = target: Neu5Ac(a2-3)Gal(b1-4)GlcNAc(b1-3)Gal(b1-4)GlcNAc(b1-3)Gal(b1-4)GlcNAc(b1-2)Man(a1-3)[Neu5Ac(a2-3)Gal(b1-4)GlcNAc(b1-3)Gal(b1-4)GlcNAc(b1-3)Gal(b1-4)GlcNAc(b1-2)Man(a1-6)]GalNAc
Outline: as §1

[12] = target: Neu5Ac(a2-3)Gal(b1-4)GlcNAc(b1-6)[Neu5Ac(a2-3)Gal(b1-3)]GalNAc
Outline: as §1

[13] = target: Neu5Ac(a2-3)Gal(b1-4)[Fuc(a1-3)]GlcNAc(b1-6)[Gal(b1-3)]GalNAc
Outline: as §1

[14] = target: Neu5Ac(a2-3)[GalNAc(b1-4)]Gal(b1-4)Glc
Outline: as §1

[15] = target: Neu5Ac(a2-6)Gal(b1-4)GlcNAc(b1-2)Man(a1-6)[GlcNAc(b1-2)Man(a1-3)]Man(b1-4)GlcNAc(b1-4)GlcNAc
Outline: as §1

[16] = target: Neu5Ac(a2-6)Gal(b1-4)GlcNAc(b1-3)Gal(b1-4)GlcNAc(b1-3)Gal(b1-4)GlcNAc(b1-2)Man(a1-3)[Neu5Ac(a2-6)Gal(b1-4)GlcNAc(b1-3)Gal(b1-4)GlcNAc(b1-3)Gal(b1-4)GlcNAc(b1-2)Man(a1-6)]GalNAc
Outline: as §1

[17] = target: Neu5Ac(a2-6)Gal(b1-4)GlcNAc(b1-3)Gal(b1-4)GlcNAc(b1-3)GalNAc
Outline: as §1

Neu5Ac(a2-6)GalNAc = target: Neu5Ac(a2-6)GalNAc
Outline: as §1

[18] = target: Neu5Ac(a2-6)GalNAc(b1-4)GlcNAc6S
Outline: as §1

[19] = target: Neu5Ac(a2-8)Neu5Ac(a2-8)Neu5Ac
Outline: as §1

[20] = target: Neu5Gc(a2-3)Gal(b1-3)GlcNAc
Outline: as §1

[21] = target: Neu5Gc(a2-3)Gal(b1-4)GlcNAc(b1-3)Gal(b1-4)GlcNAc(b1-2)Man(a1-3)[Neu5Gc(a2-3)Gal(b1-4)GlcNAc(b1-3)Gal(b1-4)GlcNAc(b1-2)Man(a1-6)]Man(b1-4)GlcNAc(b1-4)GlcNAc
Outline: as §1

B1: AFL5 (Aspergillus fumigatus), Q4WB00 (protein)
chain: MDNFMEMTKKLGHQPELLRLRALDATYDDALEGKLVVAPLDMSEPGKKILDSGTADGTWLRNVRSKQSVPHDYYGSDVEGELFPKDPDGITYFAHSFKDPWPQQYLGFFDLVHIRGSLAGSAPEGPAPVIQNLTTLLKPGGWVQLMEMNAFSPPPNGPAMTDFAKMASEMFTGIGVGDFANNNKSMLEDAGLKNVQEKRVIVNLGKKAKPELHDQSIHGVTGPIVPLTSVARTVKSSFTGEQLDALPARVKEELETEGGQVEMIIAFGQKA
Gal6P(b1-4)GlcNAc
  glycan array binding signal (z-score): -0.398
GalNAc(b1-3)GlcNAc
  glycan array binding signal (z-score): -0.465
[1]
  glycan array binding signal (z-score): 0.619
GalNAc(b1-6)GalNAc
  glycan array binding signal (z-score): -0.013
GalNAc3S(b1-4)GlcNAc3S
  glycan array binding signal (z-score): -0.187
GlcA(b1-6)Gal
  glycan array binding signal (z-score): -0.217
[2]
  glycan array binding signal (z-score): 0.082
[3]
  glycan array binding signal (z-score): -0.335
[4]
  glycan array binding signal (z-score): 0.205
[5]
  glycan array binding signal (z-score): 0.456
[6]
  glycan array binding signal (z-score): 1.94
[7]
  glycan array binding signal (z-score): 1.47
[8]
  glycan array binding signal (z-score): -0.493
[9]
  glycan array binding signal (z-score): -0.216
Kdn(a2-6)Gal(b1-4)GlcNAc
  glycan array binding signal (z-score): 0.092
Man(a1-3)[Man(a1-6)]Man
  glycan array binding signal (z-score): 0.203
[10]
  glycan array binding signal (z-score): -0.456
[11]
  glycan array binding signal (z-score): 2.14
[12]
  glycan array binding signal (z-score): -0.74
[13]
  glycan array binding signal (z-score): 0.716
[14]
  glycan array binding signal (z-score): -0.53
[15]
  glycan array binding signal (z-score): -0.146
[16]
  glycan array binding signal (z-score): 2.17
[17]
  glycan array binding signal (z-score): -0.298
Neu5Ac(a2-6)GalNAc
  glycan array binding signal (z-score): -0.731
[18]
  glycan array binding signal (z-score): 0.024
[19]
  glycan array binding signal (z-score): 0.079
[20]
  glycan array binding signal (z-score): -0.526
[21]
  glycan array binding signal (z-score): 0.635
